Tgondii IFNg: T. gondii growth inhibition with IFN-gamma, primary screen, cell-based; Toxoplasma gondii growth in IFN-gamma-treated host cells; hits give low values; activity change, negative = inhibition, % (test concentration not listed); hit rate 3.8% among 69,000; AID 1259416, 2018; in the data active means activity change below about -70%, passing the limit was not always enough;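 further: host cells are HeLa cells infected with Toxoplasma gondii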
Numbers without * were called inactive; i = inactive; ! = repeats disagree. Many of the other results were omitted from the sample, so hits are more common in it than they were.

SMILES	Tgondii IFNg
CCOc1ccccc1-c1ccccc1N	11.2
CCCN1C(=O)CCc2cc(NS(=O)(=O)c3ccc(C(F)(F)F)cc3)ccc21	-82.3*
O=C(c1ccccc1)N1CCN(C(=O)c2ccccc2)CC1	-9.7
CC[C@H](CO)Nc1nc(NCc2ccc(-c3ccccn3)cc2)c2ncn(C(C)C)c2n1	-79.3*
COCC(=O)N1CCc2cc(C(=O)O)c(-c3ccncc3)nc2CC1	-4.4
O=C(NC1CCCC1)N1CC[C@H]2CN(Cc3ccc(Cl)cc3)S(=O)(=O)[C@@H]2CC1	-89.3*
Cc1nc(-c2cc(C(=O)N3CCC(N(C)C)CC3)c3ccccn23)cn1C	30.2
CC1CCN(c2ccc3ccc(C(=O)NCCCN(C)C)cn23)CC1	-4.0
CNC(=O)[C@@H]1CC2CN(C(=O)c3cnc(C)cn3)CC2N1C (some centres undefined)	0.8
CN(Cc1cnc2c(-c3ccccc3)cnn2c1)Cc1cccc2ncccc12	-48.2
COc1ccc(CC(=O)N2CCc3c([nH]c4ccccc34)C2c2ccc(SC)cc2)cc1 (centres undefined)	298.6
Cc1cc(C)n(C2CCN(Cc3c(CO)cnc(C)c3O)C2)n1 (centres undefined)	-9.2
CCC(NC(=O)c1sc(-c2ccccn2)nc1C)c1ccc(OC)cc1 (centres undefined)	0.1
Cn1cc(CN2Cc3ncn(C)c3C(C(=O)O)C2)cn1 (centres undefined)	6.5
c1ccc(Oc2nc(NCc3ccco3)nc(NCc3ccco3)n2)cc1	-17.8
COc1cccc(-c2[nH]ncc2C(=O)N2CCN(C)C3(CCN(C)CC3)C2)c1	-0.7
Cc1nc2sccn2c(=O)c1CCN1CCC(=C(c2ccc(F)cc2)c2ccc(F)cc2)CC1	-77.1*!
COc1ccccc1-c1ccc2c(c1)[C@H]1[C@H](CCN1Cc1ccccc1F)[C@@H](CO)N2	-56.2
Cc1c(C(=O)N2CCC(C)CC2)oc2ccc3c(c12)C(=O)CC1(CCCCCC1)O3	-110.4*
O=C(Nc1ncn[nH]1)c1sc2ccccc2c1Cl	11.4
CCN1CC[C@@H]2Oc3ccccc3S(=O)(=O)N(CC3CC3)[C@@H]2CC1	2.5
CC(C)CN1C[C@@H]2[C@@H](C1)C(=O)NC21CCN(C(=O)Nc2ccc(Cl)cc2)CC1	-109.0*
COc1ccc2[nH]c(C)c(C(=O)CN3CCC(Oc4cnccn4)CC3)c2c1	9.0
O=C1CCCN1Cc1nc(Cc2ccccc2)n[nH]1	-45.5
Fc1ccc(-c2ccc(C3[C@@H]4CN(Cc5ccccc5)C[C@H]3N4)cc2)cc1 (some centres undefined)	-32.6
SMILES	Tgondii IFNg
O=C(O)CC1CC(c2ccccc2)=NO1 (centres undefined)	7.2
COc1ccc(NC(=O)c2c(O)c3cccnc3n(-c3ccc(F)cc3)c2=O)cc1F	131.7
O=C(Nc1cc(C(F)(F)F)ccc1N1CCCCC1)c1ccncc1	15.9
COc1cc(C(=O)N2CCc3c([nH]c4ccccc34)C2c2ccccc2)cc(OC)c1OC (centres undefined)	177.2
CCOc1cccc(C2c3[nH]c4ccccc4c3CCN2C(=O)c2ccc(C)cc2)c1 (centres undefined)	-121.8*
C[C@H]1CCCCO[C@H](CN(C)S(=O)(=O)c2ccccc2)[C@@H](C)CN([C@@H](C)CO)C(=O)c2cc(NC(=O)Nc3ccc4c(c3)OCO4)ccc2O1	-90.9*
COc1cc2c(cc1OC)C(Nc1ccc(I)cc1)=NC1(CCCC1)C2	-98.3*
COC(=O)c1cc2n(n1)CCN(C(=O)c1cc(CC(C)C)nn1C)C2	1.9
CCN(CC)CCN(Cc1ccc(-c2ccc(C(F)(F)F)cc2)cc1)C(=O)Cn1c(SCc2ccc(F)cc2)nc(=O)c2c1CCC2	-76.1*
Cc1oc(C2CCN(S(=O)(=O)c3ccccc3F)CC2)nc1C(=O)N1CCOCC1	-31.3
CCS(=O)(=O)N1CCCC(Cc2cc(-c3ccc(C)cc3)no2)(C(=O)N(C)C)C1 (centres undefined)	15.1
CC(C)Oc1ccc(NC(=O)c2nc3c(n2C(C)C)CCN(C(=O)c2ccccc2)C3)cc1	-89.1*
Cc1ccc(/C=C2\C(=O)C3(C)CCC2C3(C)C)cc1 (centres undefined)	8.9
Cc1ccccc1CN1C[C@@H]2C[C@H](C(=O)NC3CCC3)[C@@H](C1)O2	-65.8
O=C(CN1C(=O)CCc2cc(S(=O)(=O)N3CCOCC3)ccc21)N1CCN(c2ccccc2)CC1	15.9
O=C(CSc1ncccn1)N1CCN(c2ccccc2)CC1	14.3
COc1ccc(S(=O)(=O)Nc2ccc3c(c2)C(=O)N([C@H](C)CO)C[C@@H](C)[C@H](CN(C)S(=O)(=O)c2ccc(Cl)cc2)OCCCC[C@H](C)O3)cc1	-112.8*
COc1ncccc1CN1Cc2cnn(C)c2C(COCC2CC2)C1 (centres undefined)	-0.6
CCn1cc(S(=O)(=O)NCC2(N3CCOCC3)CCCCC2)cn1	-30.3
COc1ccc(CN2CCC3(CC2)CC(c2ccncc2)C(=O)N3)cc1 (centres undefined)	-1.6
CC(C)(C)c1cc2nc(C(F)(F)F)cc(N3CCN(C(=O)c4ccccc4)CC3)n2n1	-85.8*
O=C(CN1C(=O)CCc2cc(Br)ccc21)NCCc1nc2ccccc2[nH]1	32.4
COc1ccc(-c2nnc3n2C2(CCCC2)Cc2cc(OC)c(OC)cc2-3)cc1	-11.3
CCN(CC)S(=O)(=O)N1CCCC1c1cc(Nc2ncccc2C)cc(C)n1 (centres undefined)	2.0
Cc1oc(-c2ccc(NC(=O)CC3CCCC3)cc2)nc1Cn1cccn1	-11.8
SMILES	Tgondii IFNg
CCc1cnc(N2CCC3(CC2)CC(N2CCOCC2)CO3)nc1 (centres undefined)	-1.4
CCCOCCN1CCN(c2ncc(C)c(N(C)C)n2)CC1	-4.4
Cc1ccc(-c2nc(C)c(CCNC(=O)C(=O)Nc3ccc(C)cc3C)s2)cc1	19.0
COc1ccc(S(=O)(=O)N2CCc3nc(-c4ccc(C)cc4)sc3C2)cc1	-44.5
COc1ccc(C(=O)N(c2ccc(F)cc2F)C2(C(=O)NCc3ccccc3)CCN(C(C)=O)CC2)cc1	-8.2
COc1cccc(NC(=O)c2ncn3c(C4CCN(CC5CC5)CC4)ccnc23)c1	-3.8
C=CCOc1ccc(CNc2ccc3[nH]c(=O)[nH]c3c2)cc1OC	-8.6
CCOC(=O)c1ccc(NC(=S)N2CCN(Cc3ccc4c(c3)OCO4)CC2)cc1	13.7
N#Cc1cccc(-c2ccc(C3[C@@H]4CN(C(=O)Cc5ccncc5)C[C@H]3N4)cc2)c1 (some centres undefined)	13.7
O=C1CC(c2ccccc2)C2(CCN(C(=O)[C@H]3CCCO3)CC2)N1 (some centres undefined)	3.6
CC(=O)N1CCC2(CC1)NCCn1c(-c3ccnn3C)cnc12	-4.4
COc1ccc(OC)c(CNC(=O)c2nc(N3CCOCC3)c3ccccc3n2)c1	-40.5
CC(=O)N[C@@H]1C[C@H](CC(C)C)O[C@H](c2cn[nH]c2-c2ccc(F)cc2)C1	-3.5
CNC(=O)c1cccc2cc(Oc3ccnc4cc(OCC5(N)CC5)c(OC)cc34)ccc12	-8.1
CCOC(=O)N1CCC(N2CCC3(CCNCC3)C2)CC1	-4.6
CCc1cnc(C)nc1N1CCN(Cc2ccc3c(c2)OCO3)C(=O)C1	-85.2*
CCCn1nc(C)c(CNC(=O)C2(c3ccccc3F)CC2)c1C	0.3
O=C(c1nccnc1C(=O)N1CC(c2cccnc2)C1)N1CCCCC1	5.3
Cc1ccsc1C(=O)N1CCC(C2(Cc3ccc(F)cc3)NC(=O)N(C3CCOC3)C2=O)CC1 (centres undefined)	2.8
O=C(CN(Cc1ccccc1Cl)C(=O)C1CSC(=O)C1)NC1CCCCC1 (centres undefined)	3.3
COc1ccc(OC)c(S(=O)(=O)NCc2nc(-c3ccc(C)cc3)oc2C)c1	-86.8*
O=C(Cn1ncc2c(N3CCCCCC3)ncnc21)NCc1ccc(Br)cc1	-92.7*
CCCCc1ccc2nc(NC(=O)OC)[nH]c2c1	-31.9
COC(=O)c1ccc(-c2noc(-c3c(O)c4cc(C)ccc4[nH]c3=O)n2)cc1	43.5
Cc1ccc(Cl)c(CN2CCC(Cc3nnc(CO)n3C)CC2)c1F	-8.2
O=C(c1ccncn1)N1CCC2(CCCNC2=O)CC1	42.9
CCCN1CCN(C(=O)Cn2cc(C)nn2)CC(Cc2ccc(-c3cccnc3)cc2)C1=O (centres undefined)	25.4
